This note sets out measurements from PubChem BioAssay.

The subject of assay [1] is Hepatitis C virus NS3 helicase. The assay is described as follows: HCV NS3 helicase inhibitors, primary screen, biochemical, fluorescence polarization, LOPAC1280 library (AID 687035; in the data active = inhibition above about 37%). To be noted: Purified HCV NS3 helicase, Cy5-dT15 ssDNA binding fluorescence polarization; stronger effect = higher value; concentration not given here. For orientation: Polarisation of emitted light reports the rotation of a fluorescent probe.

The nature of assay [2]: Cy5 fluorescence quenching or enhancement artefacts, artefact control for HCV NS3 helicase inhibitor project, biochemical, LOPAC1280 (AID 687037; call rule not given here). To be noted: Cy5-DNA-NS3h complex fluorescence interference counterscreen.
The nature of assay [3]: stimulators of nuclear beta-catenin in C2C12, primary screen, imaging, WNT3A-conditioned medium, mouse C2C12, NPC library (AID 1117326; in the data active = nuclear beta-catenin stimulation mostly above about 4.2%, no sharp cut-off; inactive = mostly below about 10%). To be noted: stronger effect = higher value.
Assay [4] can be described thus: stimulators of insulin release from INS-1E, primary screen, cell-based, 5 mM glucose, NPC library (AID 1117329;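 active = compound raises insulin release from rat beta cells at 5 mM glucose, no numeric limit stated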). Conditions: rat INS-1E insulin secretion, at 10 µM, stronger effect = higher value.
A short description of assay [5]: growth inhibition of GSK3B-pretreated HCT116 cells – cell-based, CellTiter-Glo, 0.2 to 20 µM (AID 1117336;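 active = compounds lowering colon cancer cell viability after pretreatment blocking the GSK3B kinase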). To be noted: HCT116 viability after GSK3B inhibitor, at 20 µM, stronger effect = higher value. (In general: Cellular ATP, detected with luciferase, serves as a proxy for viable cell number.)
A short description of assay [6]: inhibition of endothelial tube formation, primary screen, imaging, VEGF stimulated, CD31 staining, tube area, NPC library (AID 1117340;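 active = compound that reduces growth-factor-driven endothelial tube area in a mixed cell culture, no cutoff stated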). Conditions: VEGF-stimulated ADSC/ECFC co-culture, at 10 µM, stronger effect = higher value.
Assay [7] in a line: glucagon-like peptide 1 release enhancers, primary assay, NCI-H716 cell line, NPC library (AID 1117341;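 active = compound raises GLP1 secretion from the human gut endocrine cells, with no numeric limit stated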). To be noted: NCI-H716 cells, at 10 µM, stronger effect = higher value.
Assay [8] can be described thus: HCT116 colon cancer cell growth inhibition, primary screen, CellTiter-Glo luminescence, NPC library (AID 1117342). To be noted: at 20 µM (top of the series).
A short description of assay [9]: CellTiter-Glo luminescent readout of SW480 viability loss, NPC library primary (AID 1117343;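 active = compounds that lower viability of the colon cancer cells in the luminescence readout, with no numeric limit stated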). To be noted: CellTiter-Glo luminescence; at 20 µM (top of the series).
A short description of assay [10]: decreased DLD-1 cellular survival, CellTiter-Glo luminescent readout, NPC compound collection, primary HTS (AID 1117346;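 active = compounds that lower survival of DLD-1 colon cancer cells in the luminescence readout, no cutoff given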). Conditions: DLD-1 viability, CellTiter-Glo luminescence; at 20 µM (top of the series).
Assay [11] has as its target 6-phosphogluconate dehydrogenase, decarboxylating (Homo sapiens) (UniProt P52209). Briefly: 6PGD enzyme inhibitors, primary screen, biochemical, human, recombinant enzyme, NADPH absorbance (AID 1159550;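 active = at least 20% inhibition of 6-phosphogluconate dehydrogenase activity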). To be noted: recombinant 6PGD, NADPH absorbance 341 nm; at 10 µM; stronger effect = higher value.
A short description of assay [12]: liver-stage malaria parasite growth inhibition, primary screen, cell-based, HepG2, luciferase luminescence, HepG2 viability (AID 624349; in the data active = parasite load remaining mostly below about 12%, no sharp cut-off; inactive = mostly above about 10%;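 note: 100% = mean of DMSO negative control wells on the same plate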). Conditions: P. berghei liver stage in HepG2, luciferase luminescence, concentration not given here; parasite load remaining: stronger effect = lower value; viability: measured here: HepG2 viability without parasites.

SMILES strings stand for the structures. Several values for one entry are separate records, joined by “and”; a condition that tells them apart may be missing. Identical values can stand only once. Activity calls are given as the source filed them.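 Rule for the calls, unless noted: active = compounds that lower survival of HCT116 colon cancer cells in the luminescence readout, no numeric limit stated; inactive = the rest.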

Chain of 6-phosphogluconate dehydrogenase, decarboxylating (Homo sapiens) (P52209 whole entry, looked up): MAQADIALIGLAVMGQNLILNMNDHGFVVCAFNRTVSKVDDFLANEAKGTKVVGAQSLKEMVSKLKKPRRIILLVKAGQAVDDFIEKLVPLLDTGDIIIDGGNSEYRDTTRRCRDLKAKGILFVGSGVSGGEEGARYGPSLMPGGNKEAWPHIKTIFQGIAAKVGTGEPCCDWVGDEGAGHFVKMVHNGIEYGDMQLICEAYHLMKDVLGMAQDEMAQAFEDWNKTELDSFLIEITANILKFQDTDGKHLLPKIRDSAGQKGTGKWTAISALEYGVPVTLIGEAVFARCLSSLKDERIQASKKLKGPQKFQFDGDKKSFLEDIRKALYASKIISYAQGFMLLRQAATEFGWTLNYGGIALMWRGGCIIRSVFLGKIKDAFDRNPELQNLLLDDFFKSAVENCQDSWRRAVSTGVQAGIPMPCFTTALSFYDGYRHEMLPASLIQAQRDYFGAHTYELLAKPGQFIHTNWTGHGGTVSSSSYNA

For `O=C(O)c1cccnc1Nc1cccc(C(F)(F)F)c1`, the inhibition in [1] is -1% (inactive); in [11] it was 12.6% (inactive). Further, in assay [2], the fluorescence ratio (interference) was 0.9 (inactive). Also, the nuclear beta-catenin stimulation in [3] (at 10 µM) was 1.4% (inactive); in assay [3] (stimulation, at 2 µM), 0.9%. Also, the insulin secretion stimulation in [4] is -3.1% (inactive). For the same molecule, the viability decrease in assay [5] is 13% (inactive). Besides, in assay [6], the tube area decrease is 12.7% (inactive). Further, in [7], the GLP1 secretion stimulation was 0.6% (inactive). Also, the inhibition of viability in assay [8] was -5.9% (inactive). Further, the results for the viability decrease (inhibition) in assay [9] and in [10] were 60% (active) and 28.2% (inactive), respectively.

As to `CO[C@@]1(NC(=O)CSCC#N)C(=O)N2C(C(=O)O)=C(CSc3nnnn3C)CS[C@@H]21`, the parasite load remaining in assay [12] is 86% (inactive). For the same molecule, in assay [12], the viability amounted to 102%. In addition, the inhibition was -5% (inactive) in [1] and -6.33% (inactive) in assay [11]. For the same molecule, in assay [2], the fluorescence ratio (interference) was 1 (inactive). Further, the nuclear beta-catenin stimulation in [3] (at 10 µM) is 0.4% (inactive); in [3] (stimulation, at 2 µM), 0.7%. Moreover, the insulin secretion stimulation in assay [4] was -1.4% (inactive). For the same molecule, in [5], the viability decrease was -2.9% (inactive). The tube area decrease in assay [6] was -0.3% (inactive). Besides, the GLP1 secretion stimulation in [7] was -2.4% (inactive). Further, the inhibition of viability in assay [8] is -6.4% (inactive). The viability decrease (inhibition) in assay [9] is -7.4% (inactive); in assay [10], -14.4% (inactive).

Consider `C[C@](N)(Cc1ccc(O)c(O)c1)C(=O)O`, for which the values for the inhibition in [1] and in [11] were -3% (inactive) and -6.99% (inactive), respectively. Further, the fluorescence ratio (interference) in assay [2] is 1 (inactive). In addition, the nuclear beta-catenin stimulation in assay [3] (at 10 µM) was 2.9% (inactive); in [3] (stimulation, at 2 µM), 1.2%. Besides, in assay [4], the insulin secretion stimulation was 1.8% (inactive). Besides, the viability decrease in [5] is 17.5% (inactive). Moreover, the tube area decrease in assay [6] was 1.4% (inactive). Further, the GLP1 secretion stimulation in [7] was 0.4% (inactive). Besides, the inhibition of viability in [8] was 5.03% (inactive). For the same molecule, the viability decrease (inhibition) in assay [9] was -10% (inactive); in assay [10], 0.1% (inactive).

Turning to `C[C@H]1c2cccc(O)c2C(O)=C2C(=O)[C@]3(O)C(O)=C(C(N)=O)C(=O)[C@@H](N(C)C)[C@@H]3[C@@H](O)[C@@H]21`, the parasite load remaining in assay [12] was 95% (inactive) and 57.5% (inactive) and 31.3% (inactive). Further, the viability in assay [12] was 76.2% and 97.6% and 73.5%. For the same molecule, the inhibition in assay [1] is -1% (inactive); in [11], 9.31% (inactive). Besides, the fluorescence ratio (interference) in assay [2] was 1 (inactive). In addition, the nuclear beta-catenin stimulation in assay [3] (at 10 µM) was -0.3% (inactive); in assay [3] (stimulation, at 2 µM), 3.8%. Further, the insulin secretion stimulation in [4] is -0.5% (inactive). For the same molecule, in [5], the viability decrease is 92.4% (active). Further, the tube area decrease in assay [6] was -4.2% (inactive). Also, the GLP1 secretion stimulation in [7] is 2.6% (inactive). Besides, in [8], the inhibition of viability is 68.1% (active). Moreover, the viability decrease (inhibition) in assay [9] was 61.1% (active); in assay [10], 90.9% (active).

For the molecule `O=NN(CCCl)C(=O)NCCCl`, the parasite load remaining in assay [12] was 30.7% (inactive). The viability in [12] was found to be 104%. Moreover, the inhibition in assay [1] was -4% (inactive); in assay [11], 0.0871% (inactive). In addition, the fluorescence ratio (interference) in assay [2] was 1 (inactive). In addition, the nuclear beta-catenin stimulation is 4.9% (inactive) in assay [3] (at 10 µM) and 1.3% in assay [3] (stimulation, at 2 µM). Besides, the insulin secretion stimulation in assay [4] is -0.1% (inactive). Also, the viability decrease in assay [5] is -5.7% (inactive). In addition, in assay [6], the tube area decrease was 23.1% (inactive). For the same molecule, the GLP1 secretion stimulation in [7] was 2.2% (inactive). The inhibition of viability in assay [8] was -16.5% (inactive). Also, the viability decrease (inhibition) in assay [9] was 18.8% (inactive); in assay [10], -24.6% (inactive).

The inhibition is the change of the read-out against control, counted positive when it falls. The term viability denotes a read-out of living cells in per cent, often relative to untreated cells.
